Measurements from PubChem BioAssay (Tox21).
A number with no mark means an inactive call. Entries that show only a call come without a potency. Calls of active or inactive are those of the source. Calls follow the shape of the dose curve; as a rule, active = well fitted activation curve with a large enough effect in the repeat runs; inconclusive = weak or mixed curves; inactive = flat fitted curve, though single readings scatter.

What follows are compounds tested against KiSS-1 receptor (Homo sapiens) (UniProt Q969F8) (assay: Human kisspeptin (KISS1R) small molecule agonists, calcium flux assay in KISS1R-HEK293 cells (AID 1920064)). Details: KISS1R-HEK293, calcium flux fluorescence, agonist; series mostly up to 76.8 µM.
Chain of KiSS-1 receptor (Homo sapiens) (Q969F8 whole entry, looked up): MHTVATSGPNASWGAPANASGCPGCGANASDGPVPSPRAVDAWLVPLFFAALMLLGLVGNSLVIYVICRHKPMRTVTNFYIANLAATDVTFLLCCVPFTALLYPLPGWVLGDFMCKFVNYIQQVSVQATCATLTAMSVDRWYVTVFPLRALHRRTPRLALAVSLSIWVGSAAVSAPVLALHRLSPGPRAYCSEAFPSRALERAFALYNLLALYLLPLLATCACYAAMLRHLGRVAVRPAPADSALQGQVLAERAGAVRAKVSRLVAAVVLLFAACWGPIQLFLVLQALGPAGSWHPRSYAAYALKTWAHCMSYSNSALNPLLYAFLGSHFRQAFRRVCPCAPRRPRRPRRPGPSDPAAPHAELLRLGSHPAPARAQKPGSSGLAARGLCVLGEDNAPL
Procedure, shortened: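 Agonist activity is monitored as intracellular calcium rise in engineered HEK293 cells carrying human KISS1R. Cells are dye-loaded for 1 h at 37 C before compound addition, and fluorescence is recorded for 3 min.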
In the case of CCCOC(=O)CC, the Potency is reported as “inactive”.
C=CC(=O)N1CCOCC1 was tested, and the Potency was “inactive”.
For C=CCOCC(O)CS(=O)(=O)O (centres undefined), the Potency was “inactive”.
For CCCCNCC, the Potency was “inactive”.
With CCCC1CCC(=O)CC1 the Potency was “inactive”.
For CCC(C)COC(C)=O (centres undefined), the Potency was “inactive”.
In the case of CCCNC(C)(C)COC(=O)c1ccccc1, the Potency is reported as “inactive”.
With Cc1ccc(C#N)cc1 the Potency was “inactive”.
Cc1nnc(SCC2=C(C(=O)O)N3C(=O)[C@@H](NC(=O)Cn4cnnn4)[C@H]3SC2)s1 was tested, and the Potency was “inactive”.
CCN(CC)CCNC(C(=O)OCCC(C)C)c1ccccc1 (centres undefined) was tested, and the Potency was “inactive”.
With CCOC(=O)CC(C)C the Potency was “inactive”.
CCCCCCCCCCCCC1CO1 (centres undefined) was tested, and the Potency was “inactive”.
For O=C(O)/C=C(\CC(=O)O)C(=O)O, the Potency was “inactive”.
In the case of CCCCCCCCS(=O)(=O)O, the Potency is reported as “inactive”.
For CC(C)CCCCCOC(=O)CCCCC(=O)OCCCCCC(C)C, the Potency was “inactive”.
In the case of CCOc1ccc(NC(N)=O)cc1, the Potency is reported as “inactive”.
In the case of CC1(C)CC(O)CC(C)(C)N1[O], the Potency is reported as “inactive”.
CC(C)COC(=O)CCCCC(=O)OCC(C)C was tested, and the Potency was “inactive”.
In the case of O=C1NCC2(CCN(CCc3ccccc3)CC2)O1, the Potency is reported as “inactive”.
For C=C(C)C(=O)OCC, the Potency was “inactive”.
With CC(CO)(CO)[N+](=O)[O-] the Potency was “inactive”.
In the case of C=CCCCCCCCCCCCCCC, the activation is reported as -0.0025% [at 15.8 µM].
With OC(C#CCN1CCCC1)(c1ccccc1)c1ccccc1 the Potency was “inactive”.
In the case of C=C(C)[C@@H]1CC=C(C)C(=O)C1, the Potency is reported as “inactive”.
In the case of CCC(C)N (centres undefined), the Potency is reported as “inactive”.
For COC(C)=O, the Potency was “inactive”.
In the case of CCCCN1C[C@H](O)[C@@H](O)[C@H](O)[C@H]1CO, the Potency is reported as “inactive”.
For CC(=O)OCC(=O)NCCCOc1cccc(CN2CCCCC2)c1, the Potency was “inactive”.
In the case of OC1CCCCC1c1ccccc1 (centres undefined), the Potency is reported as “inactive”.
